# Sampled rows, rich in hits. Any-hit rate of the full collection: about 1.1%.
# rTrxR1 inhibitor – rat TrxR1 inhibition | AID 588453 | recombinant rTrxR1, NADPH fluorescence consumption, selenite substrate | O89049 | hit rate 1% among 390,000 | Potency, µM (series often up to 114 µM), for the others: at the highest dose activity change, negative = inhibition, hits mostly inhibitors; also: potency is read from the fitted curve at half-maximal effect; nearly all actives have a fitted effect of over 65% in size
# Target sequence (O89049 whole entry, looked up): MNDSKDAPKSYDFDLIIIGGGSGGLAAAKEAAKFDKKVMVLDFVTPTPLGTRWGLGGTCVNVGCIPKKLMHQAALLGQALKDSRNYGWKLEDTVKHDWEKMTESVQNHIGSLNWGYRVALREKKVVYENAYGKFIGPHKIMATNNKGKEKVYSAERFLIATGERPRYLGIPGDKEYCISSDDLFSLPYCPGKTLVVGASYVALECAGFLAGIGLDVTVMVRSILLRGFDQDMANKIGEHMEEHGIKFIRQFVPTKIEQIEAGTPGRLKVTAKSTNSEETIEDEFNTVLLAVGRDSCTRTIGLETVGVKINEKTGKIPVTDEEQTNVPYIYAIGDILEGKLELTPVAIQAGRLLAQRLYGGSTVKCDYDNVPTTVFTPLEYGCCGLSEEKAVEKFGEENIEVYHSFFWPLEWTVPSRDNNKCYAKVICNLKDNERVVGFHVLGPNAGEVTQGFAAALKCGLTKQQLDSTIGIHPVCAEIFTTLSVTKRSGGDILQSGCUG
#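 Rat TrxR1 (90 nM in the dispensed reagent) was pre-reduced with 400 uM NADPH for 5 min at room temperature, then incubated with compound for 15 min. After 400 uM selenite was added, NADPH fluorescence (Ex 340/Em 450 nm) was followed for 8 min.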
# TrxR1 substrate – rat thioredoxin reductase 1 substrate activity | purified TrxR1 substrate turnover, NADPH consumption readout | Potency, µM (highest dose often 114 µM), for the others: at the top dose activity change, negative = substrate turnover | hit rate 0.01% among 390,000; also: potency is read from the fitted curve at half-maximal effect; nearly all actives have a fitted effect of over 50% in size
#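 Rat TrxR1, dispensed at 90 nM, was prereduced with 400 uM NADPH (final) for 5 min at ~22 deg C, then incubated with compound 15 min before 400 uM selenite. A first-read NADPH fluorescence drop versus no-compound background flagged substrates.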
# GALK inh – inhibitors of human galactokinase. P51570. Purified GALK, Kinase-Glo residual ATP luminescence. hit rate 0.007% among 270,000. Potency, µM (series often up to 57.5 µM), inactives show top-dose activity change, negative = inhibition, hits mostly inhibitors; also: potency is read from the fitted curve at half-maximal effect
#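 5 nM enzyme, 35 uM ATP, 100 uM galactose, 20 mM HEPES pH8.0, 5 mM MgCl2; 1 h RT; residual ATP by Kinase-Glo Plus luminescence, qHTS format.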
# PI4K2A inh – blocks human PI4K2A kinase activity; Q9BTU6; purified PI4K2A, ADP-Glo luminescence, 1 h; hits give low values; activity change, negative = inhibition, % at 76.9 µM; hit rate 0.13% among 420,000; in the data active = activity change below about -50%; inconclusive = mostly about -30% to -49%;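 also: -100% = wells without enzyme as full effect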
#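 Compounds are screened against recombinant PI4K2A using PI as substrate and ATP, the latter dispensed at 300 microM. Reactions run one hour at ambient temperature before ADP-Glo detection; full inhibition defined by wells lacking enzyme.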
# * marks the source's active call; other numbers are inactive results; i = inactive; ? = inconclusive; nt = no result given; [ ] = dose if it differs, or a comment. Unless noted, calls follow the shape of the dose curve; as a rule, active = well fitted curve in the direction sought with a large enough effect; inconclusive = small, poorly fitted or top-dose-only effect, or another doubt; inactive = no such curve, though single readings can be large; an effect the other way counts as inactive or inconclusive. Unless noted, % is scaled to controls: 0 for no effect and ±100 for the full control effect.
SMILES,rTrxR1 inhibitor,TrxR1 substrate,GALK inh,PI4K2A inh
O=C(N/N=C/c1ccco1)c1cccc(N2CCCC2=O)c1,-5.3%,-2.4%,1.5%,-4.8
CS(=O)(=O)c1ccc(-c2cn3ccccc3n2)cc1,nt,nt,nt,-6.5
CCN(CC)c1ccc(NC(=S)NC(=O)C2CCC2)cc1,44.7µM*,7.8%,-2.4%,3.8
COc1ccc(C(=O)NCCCn2ccnc2)cc1,13.2%[57.1 µM],4.8%[57.1 µM],8.1%,-1.0
O=C(O)CCSc1ccc([N+](=O)[O-])cc1[N+](=O)[O-],70.8µM*,-2.7%,-1.3%,11.8
CC1CCCCN1C(=O)c1ccc(C(=O)Nc2ccc(F)cc2)cc1 (stereo not given),12.0%,1.8%,nt,4.9
CCN(CC)S(=O)(=O)c1ccc(NC(=O)NCc2noc3ccc(C)cc23)cc1,13.7%,-6.3%,nt,-1.0
CNc1ncnc2c1cnn2-c1ccc(C)c(C)c1,0.9%[57.1 µM],5.2%[57.1 µM],nt,-1.5
O=C(NCc1ccccc1)C1(CC2CC(c3ccccc3)=NO2)CCNCC1 (stereo not given),22.4µM*,4.3%,nt,1.0
O=C1C(c2ccccc2)CN1Cc1ccccc1 (stereo not given),nt,nt,nt,-4.9
O=C(Nc1ccc(F)cc1)c1nc(S(=O)(=O)Cc2ccccc2)ncc1Cl,3.55µM*,0.6%,4.3%,-3.9
CCCCCC(O)(CCN1CCCCC1)c1ccc(OCC)cc1 (stereo not given),8.91µM*,9.5%[57.1 µM],-1.1%,4.1
CCc1nn2c(=O)cc(COC(=O)c3cccc(NC(=O)c4cccs4)c3)nc2s1,12.1%[57.1 µM],1.5%[57.1 µM],nt,-5.3
COc1ccc(CN2CCc3c(c(=O)n4ncc(C(=O)N5CCN(c6ccccc6F)CC5)c4n3C)C2)cc1,14.0%[57.1 µM],8.7%[57.1 µM],nt,1.0
Cc1ccccc1CS(=O)(=O)c1ncc(Cl)c(C(=O)Nc2ccc(F)cc2)n1,-0.3%,-3.3%,3.5%,-6.3
NNC(=O)Nc1cccc(C(F)(F)F)c1,25.3%,5.7%,-1.1%,2.7
C=CCC[C@H](Cc1ccc(F)cc1)C(=O)OC[C@@H](Cc1c[nH]c2ccccc12)NC(=O)[C@@H](CC=C)CC(=O)NCCO,10.3%,-10.1%,nt,1.8
Cc1nn(CC(=O)Nc2cc(F)ccc2F)c(=O)c2cccn12,29.7%,2.1%,nt,0.3
Cc1cc(NC(=S)NC(=O)C2CC2)ccc1Br,44.7µM*,1.8%,0.0%,-1.4
Cn1c(=O)c([N+](=O)[O-])c(Cl)c2ccccc21,2.24µM*,7.9%[57.1 µM],0.6%,-9.9
CC(=O)Nc1c(NC(C)C)c2ccccc2oc1=O,-7.6%[57.1 µM],-6.8%[57.1 µM],-1.1%,4.0
CCCCOc1c(Br)cc(/C=C2\N=C(C)OC2=O)cc1OCC,39.8µM*,0.8%,-7.4%,4.8
CCOc1ccccc1N(CC(=O)NCCSCc1ccco1)S(=O)(=O)c1ccccc1,22.4µM*,-8.3%,-1.7%,-9.9
COc1cccc(CNC(=O)CCS(=O)(=O)c2cccc3nsnc23)c1,-5.4%,-6.5%,-0.8%,5.2
O=C(NCc1ccc2c(c1)OCO2)c1cc2c(s1)CSC2,11.8%[57.1 µM],9.2%[57.1 µM],nt,-19.9
SMILES,rTrxR1 inhibitor,TrxR1 substrate,GALK inh,PI4K2A inh
CC(C)(C)n1ncc2c(=O)n(Cc3cc(C(F)(F)F)ccc3Cl)cnc21,1.3%,-3.6%,nt,nt
COc1cc([N+](=O)[O-])ccc1-c1ccc(/C=N\n2cnnc2)o1,15.1%,4.3%[2.29 µM],6.3%,-3.5
CC(=O)N1CCN(c2nc(-c3ccco3)c3c(c2C#N)CC(C)(C)SC3)CC1,?,13.0%[57.1 µM],1.7%,-4.0
COC(=O)C1=C(C)N(Cc2ccc(OC)cc2)C(=O)/C1=C\c1ccco1,35.5µM*,-7.6%,6.9%,-2.7
Cc1ccc(/C=C/C(=O)c2ccc([N+](=O)[O-])o2)cc1,6.31µM*,-4.4%,nt,1.2
O=c1c2ccccc2nnn1-c1ccc(Br)cc1,-6.3%,-3.1%,nt,8.3
CCOC(=O)/C=C(/C)N1N=C(c2ccc(OC)cc2)CC1c1cccc([N+](=O)[O-])c1 (stereo not given),50.1µM*,-11.2%,-0.9%,5.3
c1cncc(-c2nc(-c3ccco3)cs2)c1,35.5µM*,13.1%[57.1 µM],0.6%,-11.4
Cc1cc(C)c(S(=O)(=O)c2cccc(Cl)c2)c(=O)[nH]1,7.3%,-5.0%,3.7%,-0.8
Cc1ccc(S(=O)(=O)c2nc(-c3ccccc3Br)oc2N(C)C)cc1,6.31µM*,13.6%,nt,6.6
O=C(CC(Nc1ccc(F)cc1)C(=O)OCC(=O)c1cccs1)c1ccccc1 (stereo not given),25.1µM*,-1.3%,1.6%,3.8
COC(=O)C1=C(O)/C(=C\c2cc(C)n(-c3ccc(F)cc3)c2C)N=C1C,17.8µM*,-8.9%[57.1 µM],-0.7%,-1.6
O=C(CCc1nc2ccccc2[nH]1)N1CCN(C(=O)c2ccco2)CC1,7.8%[57.1 µM],-7.0%[57.1 µM],nt,-4.2
O=[N+]([O-])c1ccc2c(c1)C=CC2,12.6µM*,1.7%,nt,nt
COCCCNC(=O)c1cc(-c2cccnc2)nc2ccc(S(=O)(=O)N3CCC(C)CC3)cc12,16.2%[57.1 µM],-7.4%[57.1 µM],nt,-1.3
CCOc1ccc(NC(=O)c2nc(S(=O)(=O)Cc3ccccc3C)ncc2Cl)cc1,14.1µM*,-2.7%,nt,nt
O=C(O)c1ccc(NC2=C(Cl)C(=O)c3ccccc3C2=O)cc1,0.501µM*,-4.8%,8.0%,-24.2
CN(C)CC1CCC/C(=C\c2ccc(OC(=O)c3ccc(Cl)cc3)cc2)C1=O (stereo not given),-11.6%[11.4 µM],9.4%[11.4 µM],nt,9.5
COc1cc(CNc2ccc(O)cc2)cc(Br)c1OCc1ccccc1F,20µM*,-13.6%,-3.4%,-51.3*
Cc1ccc(-c2nc(S(=O)(=O)c3ccc(C)cc3)c(N(C)C)o2)cc1,25.1µM*,6.9%,-0.6%,0.3
O=C(NCc1ccco1)C1CCN(S(=O)(=O)N2CCOCC2)CC1,6.2%,2.5%,0.6%,-85.0*
O=C(CCc1ccccc1)Nc1cc(C(=O)O)cc(C(=O)O)c1,4.9%[57.1 µM],6.3%[57.1 µM],9.0%,4.9
CCc1ccccc1NC(=O)Cn1c(C(=O)OC)cc2oc(C)cc21,33.5%,22.3%,nt,-0.9
Cc1ccc(/C=C/C(=O)N2CCN(S(=O)(=O)c3ccc(C)c(C)c3)CC2)o1,17.8µM*,-2.7%,-0.4%,-21.4
CC(=O)Nc1ccc(S(=O)(=O)c2cc(O)ccc2O)cc1,17.8µM*,-0.5%,-1.4%,-1.2
SMILES,rTrxR1 inhibitor,TrxR1 substrate,GALK inh,PI4K2A inh
CCn1c(SCC(=O)c2ccc3c(c2)OCCO3)nnc1-c1ccco1,50.1µM*,0.9%,2.0%,14.7
CCOC(=O)CCCC(=O)N1CCN(/[N+]([O-])=N/Oc2ccc([N+](=O)[O-])cc2[N+](=O)[O-])CC1,15.8µM*,-6.2%,nt,nt
COc1ccc(/C=C(/C(=O)c2cccs2)N2C=CC=CC2=C(C#N)C#N)cc1,0.112µM*,2.3%,1.6%,11.3
CC(/C=N/n1c(-c2ccncc2)n[nH]c1=S)=C\c1ccco1,50.1µM*,-12.6%,-1.7%,-28.9
C[n+]1c2cc(N)ccc2cc2ccc(N)cc21 (tested in a mixture with another compound),nt,nt,nt,-26.3
COc1cccc(S(=O)(=O)Nc2ccc3c(c2)C(=O)N(C)C[C@H](OC)[C@H](C)CN[C@@H](C)CO3)c1,nt,nt,nt,-2.5
C[C@@H](O)[C@H](N)C(=O)O,nt,nt,nt,i
O=C(O)CCC(=O)c1ccc2c(c1)OCCO2,16.0%,2.5%,0.2%,1.9

# Source: PubChem (National Center for Advancing Translational Sciences (NCATS))
